Source: PubChem BioAssay
HIV RNase H inh: HIV-1 RT RNase H inhibitors, primary screen, biochemical, fluorescence | RT-RNase H RNA/DNA duplex cleavage | AID 565, 2006 | Gag-Pol polyprotein (Human immunodeficiency virus type 1 group M subtype B (isolate … | 1.9% of 65,000 active | inhibition, % at 10 µM; in the data active = inhibition above about 50%
RmlC RmlD mix: RmlC and RmlD coupled enzyme inhibitors, primary screen, biochemical, 384-well, compound mixtures, retest; 0.39% of 110,000 active; inhibition, % at 5.5 µM; RmlC/RmlD coupled enzyme inhibition, 384-well mixture HTS; AID 1532, 2009; in the data active = inhibition above about 30%, passing the limit was not always enough
* marks the source's active call; other numbers are inactive results; . = no result given. The sample as a whole holds a higher share of hits than the screen did.

SMILES	HIV RNase H inh	RmlC RmlD mix
CCn1c(C)nc2cc(C(=O)NNS(=O)(=O)c3c(C)c(C)cc(C)c3C)ccc21	.	-11
COc1cc2c(c(OC)c1)C(c1cccc(OC)c1OC)CC(=O)N2 (stereo unspecified)	-44	9
CCOC(=O)N1CCN(c2cc3[nH]c(=S)[nH]c3cc2F)CC1	61*	-10
Cc1ccc(Cn2c(=S)[nH]c3ccc(N4CCOCC4)cc3c2=O)o1	64*	14
Cc1ccc(S(=O)(=O)NC(=O)c2ccc(-c3ccc(-c4ccccc4)cc3)o2)c(C)c1	.	-11
Cc1c(Cc2ccccc2)c(=O)oc2cc(OC(=O)c3ccccc3)ccc12	.	-13
COc1ccc(COC[C@H](C)[C@H](O)[C@@H](C)[C@H]2OC(=O)[C@@H]2C)cc1	.	5
CCCCC(=O)NC1(C(F)(F)F)C(=O)N(CC(C)C)C2=C1C(=O)CC(C)(C)C2 (stereo unspecified)	.	-10
Cc1ccccc1NC(=O)CSc1nnc(-c2ccco2)c(-c2ccco2)n1	.	-37
CCN1CCN(c2ccc(NC(=O)C(C)C)cc2Cl)CC1	.	-7
CCN1C(=O)N[C@@H](CCc2ccccc2)[C@@H](C(=O)OC)[C@H]1C	.	6
CC1(C)CC(=O)C2=C(C1)Nc1ccccc1NC2c1cccnc1 (stereo unspecified)	4	-16
COC/C=C/C1=CC2=CC(=O)C(C)(OC(=O)c3cnc4ccccc4n3)C(=O)C2=CN1CCc1c[nH]c2ccccc12 (stereo unspecified)	.	-8
Cc1ccc2nc(SCC(=O)NCC3CCCO3)c(C#N)cc2c1 (stereo unspecified)	59*	-18
Cc1ccc(S(=O)(=O)N(CCC(=O)O)Cc2ccc(Cl)cc2)cc1	.	10
COc1ccc(-c2ccc(-c3noc(-c4ccccc4)n3)c(OC)n2)cc1	2	-307
CC(C)CC1C(C#N)=C(N)SC(N)=C1C#N	51*	-11
O=C(Nc1ccc2c(c1)OCCO2)C1CCCN(S(=O)(=O)c2cnc[nH]2)C1 (stereo unspecified)	-3	-15
CCOc1cc(-c2cc(-c3ccc(C)cc3)nc(N)c2C#N)ccc1O	.	30*
Cc1cc(C)c2[nH]c(=O)c(=O)[nH]c2c1	10	-5
Cc1[nH]ccc(=O)c1OC1OC(CO)C(O)C(O)C1O (stereo unspecified)	.	8
CCN(CC)c1nc(N)c2c(N)nc3c(c2c1C#N)CC(c1ccccc1)O3 (stereo unspecified)	-34	-95
COC(=O)c1ccc(NC(=O)CN(Cc2ccc(Cl)cc2)S(C)(=O)=O)cc1	.	5
CCOc1ccc(OCC(=O)Nc2ccc(S(=O)(=O)Nc3cc(C)nc(C)n3)cc2)cc1	52*	7
O=C(Nc1ccc2nc(-c3ccc(Br)o3)[nH]c2c1)c1ccco1	55*	7
SMILES	HIV RNase H inh	RmlC RmlD mix
COc1cccc2c1OC1(C)CC2NC(=O)N1c1cccc(C(=O)Nc2ccc3c(c2)OCCO3)c1 (stereo unspecified)	1	-1
COc1ccc(CNC(=O)CCCCCn2c(SCC#N)nc3cc4c(cc3c2=O)OCO4)cc1	57*	6
O=C1O[C@@H]([C@H](O)CO)C(O)=C1O	.	6
CCC(Sc1nc2cc3c(cc2c(=O)n1Cc1ccco1)OCO3)C(=O)Nc1cccc(OC)c1 (stereo unspecified)	60*	8
Cc1cccc(-n2c(CCCN3C(=O)c4ccccc4C3=O)nc3ccccc3c2=O)n1	2	.
COCCOC(=O)c1c(C)nc(SCC(=O)Nc2ccc(OC)cc2)c(C#N)c1-c1ccco1	-2	25
COC(=O)C(N)Cc1ccc(O)c(O)c1 (stereo unspecified)	.	22
Cn1cc(-c2nnc(-c3ccccc3)o2)c2ccccc21	.	3
S=P(c1ccc(N2CCOCC2)cc1N1CCOCC1)(N1CCOCC1)N1CCOCC1	88*	.
COc1ccc(C(=O)Nc2n[nH]c(-c3ccncc3)n2)cc1	.	10
CCN1CCN(C(=S)c2ccc(Br)cc2)CC1	.	3
CCCC(=O)Nc1ccc(-c2nc3cc(C)c(C)cc3o2)c(O)c1	58*	-190
COc1ccc(CN(CCCN2CCOCC2)C(=O)Nc2ccccc2)cc1OC	0	3
CCOc1ccc(C2C(C#N)=C(N)N3C(=C2C#N)Sc2ccccc23)cc1 (stereo unspecified)	72*	2
CC1(C)CC(=O)C2=C(C1)N(c1cccc(O)c1)C1=C(C2)C(=O)CC(C)(C)C1	30	39*
CC(=O)c1c(C)oc2ccc(NS(=O)(=O)c3ccc(O)c(C(=O)O)c3)cc12	19	-17
CCOC(=O)c1cc2sccc2n1CC(=O)O	.	5
COc1ccc(Oc2nc(Oc3ccc(OC)cc3)nc(Oc3ccc(OC)cc3)n2)cc1	57*	-21
CCOc1cc2[nH]c(=O)n(CCC(=O)NCCc3ccccc3)c(=O)c2cc1OCC	64*	5
COC(=O)c1ccc(CSc2ncnc3c2sc2nc(N4CCOCC4)c4c(c23)CCCC4)o1	83*	-43
O=c1cc2[nH]c3ccccc3c(=O)n2nc1-c1ccccc1	.	-5
COc1ccccc1N=c1oc2cc(O)ccc2cc1C(=O)NCC1CCCO1 (stereo unspecified)	-4	21
CC1CN(S(=O)(=O)c2cccc(C(=O)OCc3cc(=O)oc4cc(O)ccc34)c2)CC(C)O1 (stereo unspecified)	-11	82*
O=C(NC1CC1)C1=C[C@@H](c2csc3ccccc23)C[C@@H](OCc2ccc(CO)cc2)O1	.	-3
O=S(=O)(c1ccc(Oc2ccc(Cl)cc2)c(S(=O)(=O)N2CCCCC2)c1)N1CCCCC1	.	9
SMILES	HIV RNase H inh	RmlC RmlD mix
Cc1ccc(C2CC(=O)N3CN(Cc4ccco4)CSC3=C2C#N)cc1 (stereo unspecified)	26	72
CCN(CC)c1cccc(OC2=NS(=O)(=O)c3ccccc32)c1	55*	125
COC(=O)c1cccc(Oc2nc(N3CCOCC3)nc(N3CCOCC3)n2)c1	-15	.
Cc1cc(C(=O)CSc2nnnn2-c2ccccc2)c(C)n1CC1CCCO1 (stereo unspecified)	9	-8
C1CNCCNCCNCCN1	1	.
CNCc1ccccc1OCC(=O)Nc1ccccc1OC	.	11
CCc1nnc2sc(-c3ccc(NC(=O)c4ccc5c(c4)OCCO5)cc3)nn12	4	-16
CC(C)CC(C(=O)Nc1ccc2c(c1)OCCO2)N1C(=O)c2ccccc2C1=O (stereo unspecified)	3	-10
COc1ccc(OC)c(C2CC(=O)N3CN(c4cccc(Cl)c4)CSC3=C2C#N)c1 (stereo unspecified)	-8	-11
Cc1ccc(-n2c(N)c(C(=O)NCc3cccnc3)sc2=S)cc1	.	8
CCOC(=O)Cn1c(=O)oc2cc(S(=O)(=O)Nc3cc(OCC)ccc3OCC)ccc21	2	-6
